The panel holds about 83,000 compounds, 20% with a hit somewhere; the sample as a whole holds those more often.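 Step 1: grow cells in 96-well plates. Step 2: add test compound at a single concentration. Step 3: incubate 48 h. Step 4: record percent growth.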 Values without a mark were called inactive. Activity calls are given as the source filed them. The calls were made as follows: active = growth percent below 10; inactive = the rest.

Among the test systems are NCI-H23 lung; NCI-H226 lung; NCI-H322M lung; HOP-62 NSCLC; NCI-H460 lung; HOP-92 NSCLC; NCI-H522 lung; A549/ATCC NSCLC; 786-0 renal; COLO 205 colon.
Experiment in all cases: NCI-60 one-dose screen, 48 h (100 = growth as untreated, 0 = no growth, -100 = all killed)
Holding throughout (conditions): 10 µM unless noted

Turning to `COc1ccc2oc3c4[nH]c5ccccc5c4c4c(c3c2c1)C(=O)N(C(=O)OC(C)(C)C)C4=O`, the growth with NCI-H23 lung was -19.9% (active); with NCI-H226 lung, -1.92% (active); with NCI-H322M lung, 3.12% (active); with HOP-62 NSCLC, -18% (active); in the test with NCI-H460 lung it was 4.57% (active); in the test with HOP-92 NSCLC it was -14.6% (active). For the same molecule, the growth in the test with NCI-H522 lung is -30.7% (active); with A549/ATCC NSCLC, 0.48% (active); with 786-0 renal, 11.6%; in the test with COLO 205 colon, -40.9% (active).
`C=C1CCC2C3(C)COC(c4ccc(F)cc4)OC3CCC2(C)C1CC(O)C1=CCOC1=O` (stereo not given): the growth in the test on NCI-H23 lung is 51.2%; in the test on NCI-H226 lung, 58%; with NCI-H322M lung, 82.1%; in the test with HOP-62 NSCLC it was 81.7%; in the test with NCI-H460 lung it was 93.8%; in the test on HOP-92 NSCLC it was 45.9%. Also, the growth in the test with NCI-H522 lung is -28.2% (active); in the test with A549/ATCC NSCLC, 59.6%; in the test with 786-0 renal it was 19.4%; in the test with COLO 205 colon, 22.8%.
For the molecule `Cc1ccc(-c2nnc3ccc(N/N=C/c4ccccc4)nn23)cc1`, the growth was 60.5% with NCI-H23 lung; 98% in the test on NCI-H226 lung; 91.4% with NCI-H322M lung; 88.5% in the test on HOP-62 NSCLC; 68.5% in the test with NCI-H460 lung; 70.5% in the test with HOP-92 NSCLC. For the same molecule, the growth in the test with NCI-H522 lung was 105%; in the test on A549/ATCC NSCLC it was 93.1%; with 786-0 renal, 99%; in the test on COLO 205 colon it was 98.4%.
As to `CCCCNC(=S)Nc1ccc(OCc2nc3ccccc3[nH]2)cc1`, the growth in the test on NCI-H23 lung was 70%; with NCI-H226 lung it was 102%; with NCI-H322M lung, 80.7%; with HOP-62 NSCLC it was 69.5%; in the test with NCI-H460 lung, 69.7%; with HOP-92 NSCLC it was 96.2%. In addition, the growth in the test on NCI-H522 lung is 36.2%; in the test on A549/ATCC NSCLC, 49.7%; in the test on 786-0 renal, 62.3%; with COLO 205 colon it was 95.6%.
In the case of `O=S(=O)(Nc1cccc(-n2cnc3cc(-c4ccc(O)cc4)ccc32)c1)C1CC1`, the growth was 38.5% with NCI-H23 lung; 19.3% in the test with NCI-H226 lung; 55.3% with NCI-H322M lung; 44.1% in the test with HOP-62 NSCLC; 15.8% in the test on NCI-H460 lung; 87.9% in the test with HOP-92 NSCLC. Further, the growth in the test with NCI-H522 lung is 14.4%; with A549/ATCC NSCLC, 37.7%; in the test on 786-0 renal it was 40.1%; with COLO 205 colon, 25.8%.
Turning to `CSc1ccc(C(=O)Nc2ccc3nn(/C(C#N)=C/c4ccccn4)nc3c2)cc1`, the growth in the test with NCI-H23 lung is -84% (active); with NCI-H226 lung, -59.2% (active); in the test with NCI-H322M lung it was 15.4%; in the test on HOP-62 NSCLC it was -46.2% (active); in the test on NCI-H460 lung it was -54.9% (active); with HOP-92 NSCLC, -48.5% (active). The growth is -87.9% (active) with NCI-H522 lung, 10.6% in the test with A549/ATCC NSCLC, -95.5% (active) in the test with 786-0 renal and -86.1% (active) in the test with COLO 205 colon.
Regarding `COc1ccc(C(=O)/C=C/c2c(F)cccc2Cl)cc1S(N)(=O)=O`, the growth in the test on NCI-H23 lung is -16% (active); in the test on NCI-H226 lung it was 22.2%; with NCI-H322M lung, 17.4%; with HOP-62 NSCLC, 2.33% (active); with NCI-H460 lung it was 3.49% (active); with HOP-92 NSCLC, 9.66% (active). Besides, the growth in the test on NCI-H522 lung was -61.1% (active); in the test with A549/ATCC NSCLC, 8.28% (active); with 786-0 renal, 0.405% (active); with COLO 205 colon, -84.7% (active).
Turning to `CNC(=O)c1cc(Oc2ccc3nc(NC(=O)Nc4cccc(OC(F)(F)F)c4)sc3c2)ccn1`, the growth with NCI-H23 lung was 6.71% (active); with NCI-H226 lung it was -24.5% (active); with NCI-H322M lung, 47.8%; in the test with HOP-62 NSCLC, -71.7% (active); in the test on NCI-H460 lung it was 29.9%; in the test on HOP-92 NSCLC, -63% (active). In addition, the growth was 26.6% in the test on NCI-H522 lung, 35.2% in the test on A549/ATCC NSCLC, -50.7% (active) in the test on 786-0 renal and 68.2% in the test with COLO 205 colon.
In the case of `CCCSc1nc(NCCc2c[nH]c3ccccc23)c(C#N)c(-c2ccc(OC)cc2)n1`, the growth with NCI-H23 lung is 73.7%; in the test on NCI-H226 lung, 50.7%; in the test with NCI-H322M lung, 89%; in the test on HOP-62 NSCLC, 64.5%; with NCI-H460 lung it was 19%; in the test on HOP-92 NSCLC, 64.7%. The growth in the test with NCI-H522 lung was 43.8%; with A549/ATCC NSCLC it was 53.3%; in the test on 786-0 renal, 31.9%; in the test on COLO 205 colon it was 61.3%.
For `CCCCc1c(Nn2cnnn2)no[n+]1[O-]`, the growth with NCI-H23 lung is 56.2%; in the test with NCI-H226 lung it was 82%; in the test on NCI-H322M lung it was 66.7%; with HOP-62 NSCLC it was 81.6%; with NCI-H460 lung it was 36.5%; with HOP-92 NSCLC it was 46.4%. In addition, the growth is -21.9% (active) in the test with NCI-H522 lung, 66.4% in the test with A549/ATCC NSCLC, 56.2% with 786-0 renal and 60.8% with COLO 205 colon.
As for `CCCCCCCCc1ccc(C(=O)Nc2ccc(C)cc2C(=O)O)cc1C`, the growth with NCI-H23 lung is 99.6%; in the test on NCI-H226 lung, 89.4%; in the test with NCI-H322M lung, 99.3%; with HOP-62 NSCLC, 96.2%; in the test on NCI-H460 lung, 92.7%; in the test with HOP-92 NSCLC, 99%. Moreover, the growth with NCI-H522 lung was -0.59% (active); with A549/ATCC NSCLC, 85.8%; in the test with 786-0 renal, 104%; in the test with COLO 205 colon it was 114%.
As for `COCOc1cc2c(=O)c(C)c(C(=O)N[C@@H](Cc3ccccc3)C(O)C(=O)NCc3ccccc3)oc2cc1OC` (stereo not given in full), the growth in the test on NCI-H23 lung was 30%; with NCI-H226 lung it was -40.2% (active); in the test with NCI-H322M lung, 80.6%; in the test on HOP-62 NSCLC, 6.54% (active); in the test on NCI-H460 lung, -9.86% (active); with HOP-92 NSCLC, 27.8%. For the same molecule, the growth with NCI-H522 lung is -11% (active); in the test on A549/ATCC NSCLC, 51.7%; in the test on 786-0 renal, -0.746% (active); in the test with COLO 205 colon it was 49.5%.
For `COc1ccc(C2(SCCNCc3cc(N(C)C)ccn3)c3ccccc3C=Cc3ccccc32)cc1`, the growth with NCI-H23 lung was 13.5%; with NCI-H226 lung, 50.6%; with NCI-H322M lung, 35.1%; with HOP-62 NSCLC, 40%; with NCI-H460 lung, -14% (active); in the test with HOP-92 NSCLC, 0.307% (active). Further, the growth is -17.2% (active) in the test with NCI-H522 lung, 21.3% in the test on A549/ATCC NSCLC, 23.5% in the test on 786-0 renal and -29.8% (active) with COLO 205 colon.

Values taken from PubChem BioAssay (NCI).
